Source: PubChem BioAssay
Results filed as inconclusive are left out. The source made the active and inactive calls.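 How the source made its calls, unless noted: active means GFP signal, as percent of the solvent control, above the screen mean plus 3 SD, about 149; inconclusive means no reading because the compound's own fluorescence upset strain identification; inactive means the rest.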

Legend:
[1] = rapamycin-like changes in RPL19A-GFP expression – cell-based, S. cerevisiae, multiplex flow cytometry, primary screen (AID 1862; in the data active means percent of DMSO control GFP below about 86%;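 further: lower values mimic rapamycin by blocking the RPL19A rise seen in DMSO cells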); conditions: S. cerevisiae RPL19A-GFP strain, flow cytometry fluorescence, 3 h; at 10 µM; stronger effect = lower value
[2] = TOR pathway GLN3 branch reporter MEP2-GFP changes – S. cerevisiae, multiplex flow cytometry, primary screen (AID 1867;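 active means GFP response, as percent of the DMSO control, above the screen-wide mean plus 3 SD, about 139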;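 further: median GFP channel fluorescence of barcode-gated MEP2-GFP cells measured by flow cytometry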); conditions: S. cerevisiae MEP2-GFP strain, 3 h, at 10 µM, stronger effect = higher value, 100% means same as DMSO wells
[3] = TOR pathway RTG branch CIT2 reporter changes – S. cerevisiae, GFP fusion, multiplex flow cytometry, primary screen (AID 1870;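 active means percent response above a set limit, the screen-wide mean plus 3 SD, cut at about 130% in these data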;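 further: barcoded CIT2-GFP strain pooled with four other GFP strains with rapamycin as positive control; median GFP fluorescence per well over plate mean of DMSO wells so 100% = DMSO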); conditions: S. cerevisiae CIT2-GFP expression, 3 h, at 10 µM, stronger effect = higher value
[4] = TOR pathway LAP4-GFP level changes – S. cerevisiae, multiplex flow cytometry, primary screen (AID 1873); conditions: S. cerevisiae LAP4-GFP expression, 3 h, at 10 µM, stronger effect = higher value
[5] = yeast AGP1-GFP level changes, GLN3 branch – cell-based, multiplex flow cytometry, S. cerevisiae, primary screen (AID 1887;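 active means GFP signal above the screen-wide mean plus 3 SD, that is over about 124.5% of the solvent control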;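 further: AGP1-GFP fusion strain of S. cerevisiae within a five-strain barcoded multiplex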); conditions: 3 h, at 10 µM, stronger effect = higher value
[6] = reduced mouse 2C T cell binding to pMHC/ICAM-1 vesicles – MLPCN validation set, flow cytometry, LFA-1/ICAM-1 modulator project, pilot screen (AID 2523;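 active means response below a set limit, under 55% cells CD8-positive and vesicle-bound, and CD8 cells' 90th-percentile brightness under 279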;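 on vesicle binding response: mean PE anti-B7-1 fluorescence of CD8+ cells relative to row control; 100% = QL9-loaded vesicles with DMSO vehicle in the same plate row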); conditions: 2C mouse CD8+ T cells, at 7 µM, stronger effect = lower value; double positive events: measured here: CD8+/vesicle+ event percentage
[7] = molecular target: Integrin beta-1 (Homo sapiens) + Integrin alpha-4 (Homo sapiens) (UniProt P13612+P05556); assay: alpha4beta1 integrin LIBS antibody binding reduction – U937 cells, HUTS-21 mAb, flow cytometry, validation set, VLA-4 allosteric modulator project, pilot screen (AID 2674;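 active means inhibition above 50%, about 3 SD of the validation set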;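 further: antibody binding induced by the VLA-4 ligand LDV present at three times its Kd; 0% = LDV ligand with antibody and no compound and 100% = antibody without LDV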); conditions: HUTS-21 LIBS mAb binding, at 6.7 µM, stronger effect = higher value, binding induced by LDV ligand
[8] = calorie-restriction mimetic ROS inhibitors, yeast – validation compound set, pilot screen (AID 2706;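 active means superoxide response below 65% of plate, a cut near 3 SD across the whole screen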;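 further: yeast exposed to compound for one week at 30 degrees C before staining; 100% = mean of all compound wells on the same plate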); conditions: S. cerevisiae aging, superoxide DHE fluorescence; at 10 µM; stronger effect = lower value
[9] = molecular target: Beta-adrenergic receptor kinase 1 (Homo sapiens) (UniProt P25098); assay: GRK2 binders displacing RNA aptamer, biochemical, validation, human GRK2, bead flow cytometry (AID 488806;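 active means aptamer binding inhibition above 30%, about 3 SD of noise from non-fluorescent compounds; inactive means inhibition at or below 30%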); conditions: bead-bound GRK2, FAM-aptamer displacement, at 10 µM, stronger effect = higher value
[10] = molecular target: Beta-2 adrenergic receptor (Homo sapiens) (UniProt P07550); assay: agonist-induced loss of surface beta2AR – cell-based, FAP fluorogen, flow cytometry, validation set, pilot screen (AID 504459;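 active means percent response above 42, roughly 3 SD of non-fluorescent test compounds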;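 further: agonist-driven loss of surface beta2AR via internalization measured by FAP dye flow cytometry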); conditions: Am2.2-beta2AR cells, at 10 µM, stronger effect = higher value
[11] = molecular target: AP-2 complex subunit beta (Homo sapiens) (UniProt P63010); assay: beta-arrestin/AP2 interaction blockers – biochemical, validation set, GST-AP2 beads, flow cytometry, pilot screen (AID 504541;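 active means inhibition above 54%, about 3 SD of non-fluorescent compounds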;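 further: AP2 carries R879A mutation and is captured from E. coli lysate; bead-bound FITC arrestin peptide fluorescence measuring arrestin peptide binding to AP2; 0% = DMSO wells and 100% = excess unlabeled arrestin peptide control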); conditions: FITC arrestin peptide, at 10 µM, stronger effect = higher value, AP2 beta2 appendage fragment, R879A mutant
[12] = cytosolic pH regulators acting via V-ATPase – S. cerevisiae, pHLuorin, HTS validation (AID 504600; in the data active means response above about 15%;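 further: plate controls were DMSO for no effect and reference compound for full effect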); conditions: V-ATPase proton transport, at 10 µM, stronger effect = higher value
[13] = tested on: anti-desmoglein-3 scFv antibody binding to human DSG3; assay: blockers of pathogenic pemphigus antibody–desmoglein-3 binding – biochemical, validation compound set, bead-based, flow cytometry, pilot screen (AID 588368;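 active means binding below the plate cutoff, the plate median minus 3 SD, with a reading above zero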;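 further: signal is the median channel fluorescence of bead-bound GFP antibody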); conditions: Protein G beads, DSG3-Fc, scFv-GFP binding, at 10 µM, stronger effect = lower value
[14] = Nile Red efflux blockade in pump-expressing yeast – validation compound set, multiplex, phenotypic, pilot screen (AID 588506;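 active means efflux inhibition above 0.42, the validation set average plus 4 SD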;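 further: Nile Red retained in cells so higher fluorescence means more efflux inhibition; 0 = negative control wells and 1 = enniatin B 25 µM full block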); conditions: S. cerevisiae pump-expressing triplex, Nile Red efflux flow cytometry; at 10 µM; stronger effect = higher value; the pumps come from Candida albicans
[15] = molecular target: ATP-binding cassette sub-family B member 6 (Homo sapiens) (UniProt Q9NP58); assay: blockers of ABCB6-driven porphyrin uptake – K562-ABCB6 cells, flow cytometry, validation set, pilot screen (AID 588550;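 active means inhibition above the screen-wide mean plus 3 SD, about 51%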;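 further: 0% = DMSO wells and 100% = benzethonium chloride 70 µM positive control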); conditions: K562-ABCB6 porphyrin accumulation, 1 h, at 10 µM, stronger effect = higher value
[16] = AML differentiation inducers, ER-HoxA9 marrow cells – cell-based, GFP/MAC1 double positive, flow cytometry, validation set, primary screen (AID 588685;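 active means differentiation response of at least 50%, scaled between solvent and reference control, from cells with both markers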;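 further: compound exposure lasts four days before antibody staining and flow analysis; 0% = DMSO wells and 100% = 5 µM fulvestrant positive control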); conditions: stronger effect = higher value, normalized: vehicle 0, fulvestrant 100

Sequence of ATP-binding cassette sub-family B member 6 (Homo sapiens) (Q9NP58 whole entry, looked up): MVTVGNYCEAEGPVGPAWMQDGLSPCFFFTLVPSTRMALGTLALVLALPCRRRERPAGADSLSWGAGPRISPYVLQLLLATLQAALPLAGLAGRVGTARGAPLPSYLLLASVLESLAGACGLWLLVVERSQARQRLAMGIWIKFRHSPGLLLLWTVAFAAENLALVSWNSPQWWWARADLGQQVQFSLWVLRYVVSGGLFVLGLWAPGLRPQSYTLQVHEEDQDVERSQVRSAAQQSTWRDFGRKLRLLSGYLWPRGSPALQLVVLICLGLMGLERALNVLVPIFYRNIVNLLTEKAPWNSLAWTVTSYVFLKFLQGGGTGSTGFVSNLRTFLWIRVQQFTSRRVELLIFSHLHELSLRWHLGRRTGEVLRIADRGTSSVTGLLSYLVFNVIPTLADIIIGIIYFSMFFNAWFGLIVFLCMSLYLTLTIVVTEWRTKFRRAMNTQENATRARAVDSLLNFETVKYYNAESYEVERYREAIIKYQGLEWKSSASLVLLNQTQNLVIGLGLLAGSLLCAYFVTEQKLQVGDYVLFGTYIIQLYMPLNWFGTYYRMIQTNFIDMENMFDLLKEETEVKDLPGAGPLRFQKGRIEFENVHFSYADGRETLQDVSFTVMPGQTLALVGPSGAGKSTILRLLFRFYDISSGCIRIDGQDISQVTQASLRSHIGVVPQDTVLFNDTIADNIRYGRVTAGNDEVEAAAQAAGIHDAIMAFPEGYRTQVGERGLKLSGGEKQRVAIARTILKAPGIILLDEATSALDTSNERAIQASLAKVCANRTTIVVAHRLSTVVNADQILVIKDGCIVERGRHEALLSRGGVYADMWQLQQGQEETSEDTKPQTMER
Sequence of Beta-2 adrenergic receptor (Homo sapiens) (P07550 whole entry, looked up): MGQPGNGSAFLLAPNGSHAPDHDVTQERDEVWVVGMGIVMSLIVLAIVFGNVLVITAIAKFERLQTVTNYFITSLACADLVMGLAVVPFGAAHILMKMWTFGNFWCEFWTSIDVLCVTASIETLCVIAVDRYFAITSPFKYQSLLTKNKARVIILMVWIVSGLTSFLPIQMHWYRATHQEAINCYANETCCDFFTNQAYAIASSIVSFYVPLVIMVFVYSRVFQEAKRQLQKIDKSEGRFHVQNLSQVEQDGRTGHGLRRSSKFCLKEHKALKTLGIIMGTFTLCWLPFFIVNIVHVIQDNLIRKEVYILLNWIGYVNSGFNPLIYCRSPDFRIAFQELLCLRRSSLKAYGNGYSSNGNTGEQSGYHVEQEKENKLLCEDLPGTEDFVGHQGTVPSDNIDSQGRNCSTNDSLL
Sequence of Beta-adrenergic receptor kinase 1 (Homo sapiens) (P25098 whole entry, looked up): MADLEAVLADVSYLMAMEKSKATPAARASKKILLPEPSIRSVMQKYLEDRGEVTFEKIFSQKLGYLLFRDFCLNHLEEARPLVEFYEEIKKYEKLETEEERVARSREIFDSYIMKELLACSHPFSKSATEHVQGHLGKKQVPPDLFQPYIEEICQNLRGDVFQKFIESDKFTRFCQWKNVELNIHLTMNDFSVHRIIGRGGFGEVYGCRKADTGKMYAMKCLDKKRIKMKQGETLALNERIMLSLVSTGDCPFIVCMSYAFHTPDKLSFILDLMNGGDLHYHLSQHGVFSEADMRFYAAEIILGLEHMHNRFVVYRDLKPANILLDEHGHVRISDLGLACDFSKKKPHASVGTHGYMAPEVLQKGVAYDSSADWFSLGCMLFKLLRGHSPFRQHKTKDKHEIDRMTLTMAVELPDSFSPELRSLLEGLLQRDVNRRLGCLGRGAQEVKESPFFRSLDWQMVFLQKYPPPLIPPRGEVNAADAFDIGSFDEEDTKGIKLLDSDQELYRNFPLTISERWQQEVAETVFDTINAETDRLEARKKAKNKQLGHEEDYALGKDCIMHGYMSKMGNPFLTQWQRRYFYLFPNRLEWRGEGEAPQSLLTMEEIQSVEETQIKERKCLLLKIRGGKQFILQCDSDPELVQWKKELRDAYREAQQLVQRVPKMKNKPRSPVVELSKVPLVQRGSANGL
Sequence of Integrin beta-1 (Homo sapiens) + Integrin alpha-4 (Homo sapiens) (P05556 whole entry, looked up): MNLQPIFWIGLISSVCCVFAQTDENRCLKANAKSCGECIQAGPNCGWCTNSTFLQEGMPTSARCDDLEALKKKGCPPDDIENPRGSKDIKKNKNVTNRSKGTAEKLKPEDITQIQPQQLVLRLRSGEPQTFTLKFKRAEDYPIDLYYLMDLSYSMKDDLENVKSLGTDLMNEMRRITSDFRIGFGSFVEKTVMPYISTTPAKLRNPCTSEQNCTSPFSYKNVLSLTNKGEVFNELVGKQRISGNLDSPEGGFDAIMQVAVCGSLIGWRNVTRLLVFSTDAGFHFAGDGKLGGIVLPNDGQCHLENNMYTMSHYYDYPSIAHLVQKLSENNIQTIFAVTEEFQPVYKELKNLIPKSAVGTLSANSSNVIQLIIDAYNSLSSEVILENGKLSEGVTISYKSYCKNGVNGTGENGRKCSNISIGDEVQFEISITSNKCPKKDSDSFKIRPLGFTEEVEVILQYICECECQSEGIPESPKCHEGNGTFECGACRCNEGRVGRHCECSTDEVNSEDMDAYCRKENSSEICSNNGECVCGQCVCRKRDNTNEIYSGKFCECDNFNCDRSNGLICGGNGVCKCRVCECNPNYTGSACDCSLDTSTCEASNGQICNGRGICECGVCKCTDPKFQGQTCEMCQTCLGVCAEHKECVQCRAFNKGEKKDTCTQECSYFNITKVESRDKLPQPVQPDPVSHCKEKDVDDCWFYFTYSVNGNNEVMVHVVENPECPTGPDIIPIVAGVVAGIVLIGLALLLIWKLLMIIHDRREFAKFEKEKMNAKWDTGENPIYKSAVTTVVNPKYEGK
Sequence of Integrin beta-1 (Homo sapiens) + Integrin alpha-4 (Homo sapiens) (P13612 whole entry, looked up): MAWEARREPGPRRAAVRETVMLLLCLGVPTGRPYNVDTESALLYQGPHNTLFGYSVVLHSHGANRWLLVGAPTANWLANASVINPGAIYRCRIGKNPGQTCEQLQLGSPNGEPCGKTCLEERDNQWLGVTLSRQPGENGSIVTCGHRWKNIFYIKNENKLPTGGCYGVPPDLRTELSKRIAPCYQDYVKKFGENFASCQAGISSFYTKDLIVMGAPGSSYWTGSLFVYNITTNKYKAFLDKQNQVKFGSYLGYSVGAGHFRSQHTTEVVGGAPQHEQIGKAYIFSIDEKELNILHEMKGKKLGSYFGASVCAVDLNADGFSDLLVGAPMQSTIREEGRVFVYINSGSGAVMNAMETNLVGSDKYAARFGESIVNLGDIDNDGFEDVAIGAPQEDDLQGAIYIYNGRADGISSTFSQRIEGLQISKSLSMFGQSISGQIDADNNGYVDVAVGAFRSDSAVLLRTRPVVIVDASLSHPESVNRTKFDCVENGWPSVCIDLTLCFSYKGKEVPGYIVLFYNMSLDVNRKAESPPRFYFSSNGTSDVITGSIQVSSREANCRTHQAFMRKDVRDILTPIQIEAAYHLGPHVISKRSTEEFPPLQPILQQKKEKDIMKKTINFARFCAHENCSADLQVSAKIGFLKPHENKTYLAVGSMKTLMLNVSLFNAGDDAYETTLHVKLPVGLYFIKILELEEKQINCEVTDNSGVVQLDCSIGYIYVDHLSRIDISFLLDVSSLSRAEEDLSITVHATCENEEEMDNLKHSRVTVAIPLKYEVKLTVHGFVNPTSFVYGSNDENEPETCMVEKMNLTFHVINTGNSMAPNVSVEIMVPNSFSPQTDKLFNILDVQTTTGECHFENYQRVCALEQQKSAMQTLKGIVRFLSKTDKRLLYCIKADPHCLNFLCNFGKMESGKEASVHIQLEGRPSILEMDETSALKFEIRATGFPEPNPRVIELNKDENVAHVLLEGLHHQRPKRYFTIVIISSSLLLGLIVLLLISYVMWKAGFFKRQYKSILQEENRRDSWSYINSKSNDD
Sequence of AP-2 complex subunit beta (Homo sapiens) (P63010 whole entry, looked up, the tested form may be a part, one chain of several): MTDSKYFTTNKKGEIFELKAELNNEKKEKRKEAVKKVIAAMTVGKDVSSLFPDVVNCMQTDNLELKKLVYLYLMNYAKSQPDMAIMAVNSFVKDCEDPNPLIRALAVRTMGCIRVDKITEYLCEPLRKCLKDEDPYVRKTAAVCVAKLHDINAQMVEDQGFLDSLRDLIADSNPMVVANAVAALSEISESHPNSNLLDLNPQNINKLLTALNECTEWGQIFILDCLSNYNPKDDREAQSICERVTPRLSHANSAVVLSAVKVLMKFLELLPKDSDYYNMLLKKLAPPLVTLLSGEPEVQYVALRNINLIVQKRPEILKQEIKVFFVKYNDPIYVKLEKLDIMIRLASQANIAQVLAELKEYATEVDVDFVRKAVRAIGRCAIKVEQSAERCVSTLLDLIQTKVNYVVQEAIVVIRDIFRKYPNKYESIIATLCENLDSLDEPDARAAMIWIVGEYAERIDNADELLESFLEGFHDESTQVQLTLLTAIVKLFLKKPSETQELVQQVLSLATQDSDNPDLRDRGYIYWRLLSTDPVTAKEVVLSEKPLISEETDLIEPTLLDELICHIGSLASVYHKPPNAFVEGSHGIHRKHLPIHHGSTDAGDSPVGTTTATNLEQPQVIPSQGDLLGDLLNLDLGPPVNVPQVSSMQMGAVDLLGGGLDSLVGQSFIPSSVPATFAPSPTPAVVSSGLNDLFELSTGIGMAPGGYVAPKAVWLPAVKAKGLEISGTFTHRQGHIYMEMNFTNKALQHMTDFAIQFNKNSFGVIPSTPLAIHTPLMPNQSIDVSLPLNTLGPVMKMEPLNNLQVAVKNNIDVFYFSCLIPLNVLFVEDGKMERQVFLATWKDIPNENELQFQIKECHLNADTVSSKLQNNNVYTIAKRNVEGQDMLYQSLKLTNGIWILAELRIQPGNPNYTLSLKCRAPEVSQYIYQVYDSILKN

| Compound | percent of DMSO control GFP [1] | GFP response vs DMSO [2] | percent response of DMSO control [3] | GFP response vs DMSO [4] | GFP response, % of DMSO [5] | double positive events [6] | vesicle binding response [6] | inhibition [7] | superoxide response (% of plate) [8] | aptamer binding inhibition [9] | response [10] | inhibition [11] | response [12] | binding (% of control) [13] | efflux inhibition (fraction of control) [14] | inhibition [15] | differentiation response [16] |
| --- | --- | --- | --- | --- | --- | --- | --- | --- | --- | --- | --- | --- | --- | --- | --- | --- | --- |
| Brc1c(NC2=NCCN2)ccc2nccnc12 | 95% (inactive) | 105% (inactive) | 93.9% (inactive) | 119% (inactive) | 103% (inactive) | 56.2% | 191% (inactive) | 6.4% (inactive) | 95.4% (inactive) | 3% (inactive) | -8.4% (inactive) | 10.1% (inactive) | 0.44% (inactive) | 102% (inactive) | -0.24 (inactive) | 1% (inactive) | -12% (inactive) |
| CCCCCC(=O)O[C@]1(C(C)=O)CC[C@H]2[C@@H]3CCC4=CC(=O)CC[C@]4(C)[C@H]3CC[C@@]21C | 98.9% (inactive) | 95.6% (inactive) | 94.5% (inactive) | 108% (inactive) | 98.1% (inactive) | 60% | 153% (inactive) | -17.2% (inactive) | 105% (inactive) | 0% (inactive) | 6.12% (inactive) | 18.3% (inactive) | -0.4% (inactive) | 105% (inactive) | -0.155 (inactive) | 2% (inactive) | -0.18% (inactive) |
| O=C(O)C1CSC(c2ccco2)N1 (stereo not drawn) | 102% (inactive) | 103% (inactive) | 102% (inactive) | 120% (inactive) | 124% (inactive) | 60.6% | 168% (inactive) | -19% (inactive) | 100% (inactive) | 33% (active) | -18.6% (inactive) | 10% (inactive) | -1.58% (inactive) | 99.5% (inactive) | 0.04 (inactive) | 2% (inactive) | -2.03% (inactive) |
| CC(C)c1ccc(OCc2ccc(C(=O)O)o2)cc1 | 105% (inactive) | 102% (inactive) | 109% (inactive) | 91.5% (inactive) | 93.7% (inactive) | 87.7% | 313% (inactive) | 11% (inactive) | 107% (inactive) | 15% (inactive) | 5.55% (inactive) | 2.53% (inactive) | 13.4% (inactive) | 98.3% (inactive) | -0.16 (inactive) | 2% (inactive) | -7.5% (inactive) |
| CN1CC2CCCC3(C1)C(=O)NC1(CCCCC1)N=C23 (stereo not drawn) | 105% (inactive) | 105% (inactive) | 111% (inactive) | 97.3% (inactive) | 107% (inactive) | 58.9% | 281% (inactive) | 3.7% (inactive) | 103% (inactive) | 1% (inactive) | -7.22% (inactive) | -5.67% (inactive) | 3.54% (inactive) | 99% (inactive) | -0.26 (inactive) | 1% (inactive) | -6.6% (inactive) |
| O=C1OC(c2ccccc2)=C/C1=C/c1cccs1 | 106% (inactive) | 99.3% (inactive) | 105% (inactive) | 86.1% (inactive) | 97.3% (inactive) | 64.9% | 212% (inactive) | -2.53% (inactive) | 97.6% (inactive) | 1% (inactive) | -7.02% (inactive) | 6.48% (inactive) | -2.38% (inactive) | 93.3% (inactive) | -0.1 (inactive) | -5% (inactive) | 3.18% (inactive) |
| CC(=O)OC(C)C[N+](C)(C)C (stereo not drawn) | 103% (inactive) | 102% (inactive) | 96.4% (inactive) | 115% (inactive) | 124% (inactive) | 65.5% | 191% (inactive) | -7.08% (inactive) | 86.6% (inactive) | 5% (inactive) | -16.2% (inactive) | -17.2% (inactive) | 0.37% (inactive) | 107% (inactive) | 0 (inactive) | 6% (inactive) | 6.83% (inactive) |
| O=C(N1CCCCC1)C1(c2ccccc2)CCOCC1 | 99.3% (inactive) | 103% (inactive) | 92% (inactive) | 129% (inactive) | 103% (inactive) | 57.5% | 213% (inactive) | -3.16% (inactive) | 92.5% (inactive) | 1% (inactive) | -7.86% (inactive) | 7.05% (inactive) | 0.45% (inactive) | 104% (inactive) | -0.17 (inactive) | 5% (inactive) | -24.8% (inactive) |
| Cc1ccc(C(=O)O)cc1NC(=O)c1cccs1 | 100% (inactive) | 107% (inactive) | 99.3% (inactive) | 99.4% (inactive) | 98.6% (inactive) | 64.1% | 206% (inactive) | -17.5% (inactive) | 109% (inactive) | 8% (inactive) | 4.14% (inactive) | -1.98% (inactive) | -0.65% (inactive) | 100% (inactive) | 0.04 (inactive) | 10% (inactive) | 0.41% (inactive) |
